Data from ChEMBL document CHEMBL4513216, “Probing the Open Global Health Chemical Diversity Library for Multistage-Active Starting Points for Next-Generation Antimalarials” (ACS Infect Dis, 2020).
Out of some 69,000 compounds screened, about 8,600 (12%) showed an effect of 50% or more. The sample as a whole holds a higher share of strong results than the screen did.

tested on: Plasmodium berghei; assay: Screen against P. berghei liver stage (PbLuc), transformed with Luciferase, at 10uM; format: functional, HepG2; conditions: tested at 10 uM

| Structure (SMILES) | INHIBITION |
| --- | --- |
| Cc1ccc2nc(NCCCN3CCCCCC3=O)n(C)c(=O)c2c1 | 8.97% |
| Cc1nc[nH]c1C(=O)N1CCCC2(C1)C(=O)N(C)c1ccccc12 (stereo not drawn) | 9.57% |
| CNC(=O)CCNC(=O)c1cc(C)n(-c2cccc(OC)c2)c1C | 11.2% |
| COc1cc(CN2CCN(c3cccc(OC)c3)C(=O)C2)cc(OC)c1 | 58.5% |
| O=S(=O)(NCC(O)c1ccc2c(c1)CCO2)c1ccccc1F (stereo not drawn) | 50.5% |
| CCc1cnc(CN(C(C)=O)C2CCN(CCN3CCCCC3)C2)o1 (stereo not drawn) | 31.9% |
| CCS(=O)(=O)N1CCN(C(C)c2ccccc2OC)CC1 (stereo not drawn) | 13.5% |
| CNc1nc2cn(C3CC(C)(C)NC(C)(C)C3)c(=O)c-2c[nH]1 | 25.1% |
| O=C(c1ncc(F)cc1F)N1CCC(c2ncc[nH]2)CC1 | 29.4% |
| COc1ccc(Cl)cc1CS(=O)(=O)Cc1noc(C)n1 | 34.7% |
| CC1CCN(c2nc3cn(-c4ccc(F)cc4)c(=O)c-3c[nH]2)CC1 | 24.2% |
| O=C(c1noc2c1CCCC2)N1CCCC(c2nccs2)C1 (stereo not drawn) | 13.7% |
| CC(C)N1CCCn2c(nc(CNC(=O)c3nccn3C)cc2=O)C1 | 71.6% |
| CN1CCc2nc(C3CCCCN3Cc3ccccc3Cl)ncc2C1 (stereo not drawn) | 13.5% |
| Cc1ccoc1C(=O)N1C[C@H](OCc2cccnc2)[C@H]2OCCC[C@H]21 | 33.4% |
| CCc1noc(CN(CC)C(=O)CC2C(=O)NCCN2CC=C(C)C)n1 (stereo not drawn) | 16.9% |
| Cc1cccc(CN2C[C@@H]3COC[C@]3(COc3ccc(C#N)cn3)C2)n1 | 6.8% |
| Cc1cc(O)cc(=O)n1CCCC(=O)Nc1n[nH]c2cc(Br)ccc12 | 3.93% |
| O=C(Cc1ccccc1)N1CCOC(c2nc(-c3ncccn3)no2)C1 (stereo not drawn) | -20.2% |
| Cc1nccn1-c1cc(CNC(=O)NCC2CCCO2)ccn1 (stereo not drawn) | -2.33% |
| C[C@]1(O)CCN(Cc2cccnc2)C[C@@H]1Oc1cccc(F)c1 | 44.1% |
| O=C(Cc1cccc(F)c1)NCCCNC(=O)c1cccc(O)c1 | -29.7% |
| CCOCCCNC(=O)Cc1cccs1 | 30.8% |
| CCCc1nc(NCCCOCC)c2c(n1)c(C)nn2CC | -1.4% |
| Cn1cc(CN2C[C@@H](N3CCCC3=O)[C@H]3OCCC[C@H]32)cn1 | 29% |

| Structure (SMILES) | INHIBITION |
| --- | --- |
| CNC(=O)CN1CCO[C@H]2CN(CC3CCOCC3)C[C@H]21 | 13.7% |
| Cc1cc(C[C@@H]2CCC[C@H]2NCc2ccccc2C(F)(F)F)on1 | 70.5% |
| Cc1nn(C)c(N2CCOCC2)c1CNC1CCc2ccccc2C1 (stereo not drawn) | 35.7% |
| CC(C)OCc1nn(C)c2c1CCN(Cc1ccco1)C2 | -16.9% |
| COc1ccc(CN2CC[C@@H](O)[C@@H]2Cc2cnn(C)c2)cc1 | 33.4% |
| CN(Cc1ccc(F)cc1)[C@@H]1CN(S(C)(=O)=O)C[C@H]1O | 14.12% |
| CCS(=O)(=O)N1Cc2ncn(CC3CC3)c2C(COCC2CC2)C1 (stereo not drawn) | 9.51% |
| CC(=O)N1CCN(C(=O)NC(C)Cn2ccnc2)CC1 (stereo not drawn) | 24.2% |
| CCn1ncc(S(=O)(=O)NC2(CN3CCOCC3)CCCCC2)c1C | 32.8% |
| Cc1csc(N2CCCN(C(=O)c3ccsc3)CC2)n1 | -36.4% |
| c1ccc(-c2nc3c(c(NCCCn4cncn4)n2)CCNCC3)nc1 | 57.3% |
| CN(C)C(=O)CN1CCC2(COCc3cnc(-c4ccccc4)nc32)C1 (stereo not drawn) | 91% |
| O=C(Cc1ccon1)N1CCN(c2ccncc2Cl)CC1 | 20.9% |
| CSCc1cc(F)ccc1CNCc1cccc(O)c1 | 5.15% |
| Cc1nc(NC2CCCC2)cc(C2CCN2C(=O)c2cnn(C)c2)n1 (stereo not drawn) | 0.301% |
| CCNc1ncc(CN2C[C@H](C3CC3)[C@@H](N)C2)cn1 | 23.9% |
| CNc1ccc(C(=O)N(C)Cc2ccc3ccccc3n2)cn1 | 69.7% |
| CCSCc1ccc(C(=O)N2CCCN(CC(N)=O)CC2)cc1 | -40.5% |
| CC1(c2cc[nH]n2)CCN(C(=O)c2ccc(Cl)cc2)CC1 | -2.09% |
| CCCNc1ccc(C(=O)NCCc2ccc(Cl)cc2)cn1 | -71.5% |
| CC1(C)Oc2ccc(S(=O)(=O)NCCCn3ccnc3)cc2NC1=O | 17.4% |
| Cc1ccc(S(=O)(=O)NC[C@H]2OC[C@@H](NCc3cccs3)[C@@H]2O)cc1 | 52.5% |
| Cn1ccnc1CN1C[C@@H]2[C@@H](C1)OCC(=O)N2CC1CCCC1 | 39.8% |
| CCc1cc(N2CCC(n3cc(C(=O)NCC(C)C)nn3)CC2)ncn1 | 71.4% |
| Cc1nnc2n1CCN(C(=O)CN1C(=O)CCCc3ccccc31)C2 | 2.82% |

| Structure (SMILES) | INHIBITION |
| --- | --- |
| CCCn1c(N2CCCCC2)nc2c(C)nn(C)c2c1=O | 35.9% |
| Cc1c(C(N)=O)sc2nc(C(F)(F)F)ccc12 | 54.5% |
| Nc1nc2c(c(NC(=O)Nc3ccc(Cl)c(Cl)c3)n1)CCCC2 | -10.3% |
| CC(C)OC(=O)N1C[C@@H]2CC[C@H]1CN(C(=O)c1ccccc1)C2 | -63.6% |
| O=C(O)COc1ccc(Cl)cc1CN1CCC2(CCNCC2)CC1 | 5.46% |
| CN(Cc1cn2c(n1)CN(Cc1ccc(F)cc1)CC2)Cc1ccco1 | 59% |
| Cn1cnc2c1C(COCC1CC1)CN(Cc1ccc3c(c1)OCO3)C2 (stereo not drawn) | 63.5% |
| CC(C)CCC1=NC2(CCN(C(=O)CN3CCCC3=O)CC2)C(=O)N1 | 82.4% |
| CCc1noc(CN2CCN(C(=O)OC(C)(C)C)C(C)C2)n1 (stereo not drawn) | 20.4% |
| Cc1[nH]c2ccc(C(=O)N3C[C@@H](O)[C@H](N4CCOCC4)C3)cc2c1C | -29.8% |
| O=C(CC1CC1)N1CCC2(CC1)CN(c1ccsc1)C(=O)CO2 | 38.1% |
| O=C(c1ccc2cc[nH]c2c1)N1CCC(Nc2cccnn2)CC1 | 11.4% |
| CC(C)NC(=O)c1ccc2c(c1)nc1n2CCN(Cc2ccco2)C1 | -11.4% |
| CCn1cnnc1CNC(=O)NCC(C(C)C)N1CCOCC1 (stereo not drawn) | 56.8% |
| Cc1ccsc1-c1nccn1CCN1CCCOC1=O | 20.8% |
| Cc1ccc2cc(C(=O)N3CCCC3Cn3cccn3)[nH]c2c1 (stereo not drawn) | -167% |
| CCC(=O)N1CCC(Cc2ccccc2-c2ccncc2)(C(N)=O)C1 (stereo not drawn) | 7.52% |
| CCc1ccc(C(=O)N2CCCCC2Cn2cccn2)o1 (stereo not drawn) | -2.35% |
| CC1=CC[C@@H]2CN(C(=O)c3ccc(-c4nc[nH]n4)cc3)C[C@@H]2C1 | 40.7% |
| C/N=C1/c2cc3cc(OC)ccc3n2CCN1C | 15.06% |
| Cc1nnc(CN(C)CC(=O)NCCc2ccc(F)cc2)n1C | -9.39% |
| Cn1cc(CN2CCOC(Cc3cccc(F)c3)C2)cn1 (stereo not drawn) | 36.8% |
| Cc1occc1C(=O)N1CCOCC2(CCN(Cc3nccs3)C2)C1 (stereo not drawn) | 18.5% |
